Experimental data reported in ChEMBL document CHEMBL2218924, “A broad activity screen in support of a chemogenomic map for kinase signalling research and drug discovery” (Biochem J, 2013).

Columns and labels:
[1] = target: G protein-coupled receptor kinase 6 (Homo sapiens) (UniProt P43250); conditions: at 1 µM
[2] = target: G protein-coupled receptor kinase 5 (Homo sapiens) (UniProt P34947); conditions: at 1 µM
Sequence of G protein-coupled receptor kinase 5 (Homo sapiens) (P34947 whole entry, looked up): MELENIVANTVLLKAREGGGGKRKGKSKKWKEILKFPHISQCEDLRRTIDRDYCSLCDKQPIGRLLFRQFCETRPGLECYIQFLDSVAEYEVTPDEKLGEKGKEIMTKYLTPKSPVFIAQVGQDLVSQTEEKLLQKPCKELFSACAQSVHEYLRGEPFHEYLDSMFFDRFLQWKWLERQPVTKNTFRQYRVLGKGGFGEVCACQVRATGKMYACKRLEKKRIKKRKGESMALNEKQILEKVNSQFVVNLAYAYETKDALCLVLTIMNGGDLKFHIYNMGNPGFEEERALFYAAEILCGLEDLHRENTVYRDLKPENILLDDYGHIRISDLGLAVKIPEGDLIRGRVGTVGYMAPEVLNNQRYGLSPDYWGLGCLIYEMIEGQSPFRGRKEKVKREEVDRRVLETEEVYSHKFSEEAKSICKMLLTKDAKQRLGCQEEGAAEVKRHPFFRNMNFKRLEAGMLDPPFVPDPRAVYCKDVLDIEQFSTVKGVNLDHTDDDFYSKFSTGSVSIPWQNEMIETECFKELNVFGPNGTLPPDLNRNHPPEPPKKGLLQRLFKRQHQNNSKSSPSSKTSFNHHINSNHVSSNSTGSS

Sequence of G protein-coupled receptor kinase 6 (Homo sapiens) (P43250 whole entry, looked up): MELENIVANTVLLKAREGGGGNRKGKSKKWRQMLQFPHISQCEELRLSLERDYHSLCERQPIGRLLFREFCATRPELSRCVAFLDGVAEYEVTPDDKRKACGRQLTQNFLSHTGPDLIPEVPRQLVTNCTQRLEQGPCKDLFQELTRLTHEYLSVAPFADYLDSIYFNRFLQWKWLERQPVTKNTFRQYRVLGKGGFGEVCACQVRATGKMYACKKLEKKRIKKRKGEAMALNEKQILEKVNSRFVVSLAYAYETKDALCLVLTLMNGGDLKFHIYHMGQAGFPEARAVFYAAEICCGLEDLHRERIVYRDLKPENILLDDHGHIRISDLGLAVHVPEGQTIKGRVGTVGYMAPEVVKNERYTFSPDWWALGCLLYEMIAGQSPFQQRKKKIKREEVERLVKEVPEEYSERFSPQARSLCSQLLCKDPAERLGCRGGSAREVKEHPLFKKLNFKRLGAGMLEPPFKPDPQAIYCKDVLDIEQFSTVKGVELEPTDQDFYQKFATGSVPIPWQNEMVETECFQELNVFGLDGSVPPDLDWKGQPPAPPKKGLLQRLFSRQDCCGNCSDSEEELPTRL

Row | Compound | residual activity [1] [%] | residual activity [2] [%]
1 | CCOC(=O)c1c(C)[nH]c(/C=C2\C(=O)Nc3ccccc32)c1C | 98 | 
2 | O=C1Nc2ccccc2/C1=C1/Nc2ccccc2/C1=N\OCCC(O)CO (stereo not given) | 68 | 
3 | Cc1cc(Nc2nc(-c3ccccc3)nc3ccccc23)n[nH]1 | 76 | 
4 | COc1ccc(S(=O)(=O)N(CCO)c2ccccc2CN(C)C/C=C/c2ccc(Cl)cc2)cc1 | 91 | 97
5 | COc1ccc(-c2cnc3c(-c4ccsc4)cnn3c2)cc1 | 99 | 
6 | N#Cc1c(NC(=O)c2cccc3ccccc23)sc2c1CCCC2 | 98 | 
7 | COc1ccc(OC)c2c(=S)c3ccccc3[nH]c12 | 98 | 94
8 | O=C1Nc2ccc(Cl)cc2/C1=C/c1cc(Cl)c(O)c(Cl)c1 | 90 | 
